The nature of assay [1]: qHTS assay to identify small molecule agonists of the sonic hedgehog signaling (Shh) pathway (AID 1259368).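 Also: NIH/3T3-derived 3T3Gli1-Luc cells carrying a stable Gli1-driven firefly luciferase reporter; series mostly up to about 92 µM; nearly all actives have a fitted effect of over 15% in size.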 Summed up: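 Following a 24 hr incubation with DMSO-dissolved compounds at 37 C, 5% CO2, Gli1-Luc NIH/3T3-derived cells received luciferase reagent for 30 min at room temperature prior to luminescence measurement.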
For assay [2], the target named is Estrogen receptor beta (Homo sapiens) (UniProt Q92731). As to the kind of experiment: qHTS assay to identify small molecule agonists of the estrogen receptor beta (ER-beta) signaling pathway (AID 1259377; active = well fitted activation curve with a large enough effect in the signal ratio in the repeat runs, not every such curve was filed as active; the % refers to the signal ratio). The essentials: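 Beta-lactamase reporter readout: fluorescence of LiveBLAzer B/G FRET substrate after 2 h at room temperature, following 16 h compound treatment of ER-beta-UAS-bla HEK293T cells at 37C in 2% charcoal-stripped FBS medium.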
Sequence of Estrogen receptor beta (Homo sapiens) (Q92731 whole entry, looked up): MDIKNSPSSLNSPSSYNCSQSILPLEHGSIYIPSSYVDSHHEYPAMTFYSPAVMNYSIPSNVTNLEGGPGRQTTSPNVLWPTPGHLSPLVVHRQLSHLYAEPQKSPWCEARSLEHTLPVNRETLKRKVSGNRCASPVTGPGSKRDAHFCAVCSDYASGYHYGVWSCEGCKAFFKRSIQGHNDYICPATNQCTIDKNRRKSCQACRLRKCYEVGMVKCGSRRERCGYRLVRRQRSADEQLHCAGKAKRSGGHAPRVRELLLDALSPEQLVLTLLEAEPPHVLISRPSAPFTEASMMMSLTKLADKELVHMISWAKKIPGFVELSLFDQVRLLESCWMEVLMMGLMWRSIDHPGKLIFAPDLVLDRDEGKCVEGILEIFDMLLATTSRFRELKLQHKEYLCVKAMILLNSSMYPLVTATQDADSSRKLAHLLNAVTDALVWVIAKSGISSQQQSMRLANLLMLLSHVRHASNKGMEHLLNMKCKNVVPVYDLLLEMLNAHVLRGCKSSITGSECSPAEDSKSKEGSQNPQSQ
Background: Quantitative high-throughput screening tests each substance at several concentrations.

A short description of assay [3]: qHTS assay to identify small molecule agonists of the androgen receptor (AR) signaling pathway in the presence of an antagonist - cell viability counter screen (AID 1259379; active = well fitted curve in the direction sought with a large enough effect in the repeat runs; an effect the other way counts as inactive or inconclusive; also: nearly all actives have a fitted effect of over 25% in size; also: potency is read from the fitted curve at half-maximal effect;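 as to activity change, negative = cytotoxicity: MDA-kb2 human breast cancer cells carrying an MMTV luciferase reporter; series mostly up to about 92 µM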). Summed up: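 Each compound was tested at 15 concentrations on MDA-kb2 cells in the presence of 3.0uM nilutamide. Viability was measured by CellTiter-Fluor fluorescence after a 16 hr incubation at 37C in a CO2-free atmosphere.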

Assay [4] can be described thus: qHTS assay to identify small molecule agonists of the estrogen receptor beta (ER-beta) signaling pathway - cell viability counter screen (AID 1259380; active = well fitted curve in the direction sought with a large enough effect in the repeat runs; an effect the other way counts as inactive or inconclusive; also: nearly all actives have a fitted effect of over 30% in size; also: potency is read from the fitted curve at half-maximal effect). Summed up:
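Compounds dissolved in DMSO were pin-transferred onto ER-beta-UAS-bla HEK293T cells that had settled 6 hr, and exposure ran 16 hr at 37C. Following the reporter read, CellTiter-Glo luminescence after 30 min at room temperature indicated cytotoxicity.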

For assay [5], the target named is Androgen receptor (Homo sapiens) (UniProt P10275). Kind of assay: qHTS assay to identify small molecule agonists of the androgen receptor (AR) signaling pathway in the presence of an antagonist (AID 1259381). Also: nearly all actives have a fitted effect of over 15% in size. Also: potency is read from the fitted curve at half-maximal effect. The essentials: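 Plated MDA-kb2 cells (3,000/well) were pre-incubated 5hr, given nilutamide (3.0uM final) or buffer, then dosed with compounds in DMSO at 15 concentrations. Luciferase activity was quantified by luminescence after 16hr at 37C.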
Sequence of Androgen receptor (Homo sapiens) (P10275 whole entry, looked up): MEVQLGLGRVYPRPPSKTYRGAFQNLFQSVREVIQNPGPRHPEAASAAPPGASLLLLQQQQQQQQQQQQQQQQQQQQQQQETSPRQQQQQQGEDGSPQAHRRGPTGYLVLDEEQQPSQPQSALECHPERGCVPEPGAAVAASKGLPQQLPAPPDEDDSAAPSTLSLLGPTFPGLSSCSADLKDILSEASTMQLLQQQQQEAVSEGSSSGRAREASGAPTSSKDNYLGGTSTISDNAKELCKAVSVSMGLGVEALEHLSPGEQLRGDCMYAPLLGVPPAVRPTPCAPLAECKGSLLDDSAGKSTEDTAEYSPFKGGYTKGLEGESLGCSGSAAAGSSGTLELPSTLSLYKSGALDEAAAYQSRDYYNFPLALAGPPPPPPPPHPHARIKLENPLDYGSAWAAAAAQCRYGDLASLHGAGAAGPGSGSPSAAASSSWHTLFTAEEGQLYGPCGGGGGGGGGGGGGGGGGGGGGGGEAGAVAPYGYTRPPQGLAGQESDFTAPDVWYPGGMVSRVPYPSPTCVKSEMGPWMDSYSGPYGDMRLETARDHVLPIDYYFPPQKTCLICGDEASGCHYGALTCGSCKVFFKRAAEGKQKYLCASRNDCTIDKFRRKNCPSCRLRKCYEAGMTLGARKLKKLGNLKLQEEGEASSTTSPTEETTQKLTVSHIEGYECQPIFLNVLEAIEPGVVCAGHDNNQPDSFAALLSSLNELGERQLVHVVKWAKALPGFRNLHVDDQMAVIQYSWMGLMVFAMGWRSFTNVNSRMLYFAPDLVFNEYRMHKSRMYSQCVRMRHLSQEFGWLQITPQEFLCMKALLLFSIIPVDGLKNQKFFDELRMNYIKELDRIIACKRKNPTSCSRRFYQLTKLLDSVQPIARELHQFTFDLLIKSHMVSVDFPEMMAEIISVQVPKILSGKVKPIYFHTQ

Assay [6] can be described thus: qHTS assay to identify small molecule antagonists of the estrogen receptor beta (ER-beta) signaling pathway - cell viability counter screen (AID 1259382; active = well fitted curve in the direction sought with a large enough effect in the repeat runs; an effect the other way counts as inactive or inconclusive; also: nearly all actives have a fitted effect of over 55% in size; also: potency is read from the fitted curve at half-maximal effect;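 as to activity change, negative = cytotoxicity: HEK293T cells carrying ER-beta-UAS-bla reporter stimulated with estradiol; series mostly up to about 92 µM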). Summed up: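 CellTiter-Glo ATP luminescence measured after the LiveBLAzer read in the same wells; ER-beta-UAS-bla HEK293T cells, 16 hr compound treatment with 1nM 17-beta-estradiol agonist at 37C, 5% CO2.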
Assay [7] deals with Estrogen receptor (Homo sapiens) (UniProt P03372). Kind of assay: qHTS assay to identify small molecule agonists of the estrogen receptor alpha (ER-alpha) signaling pathway in the presence of an antagonist (AID 1259383). Also: top concentration of the series differs between compounds; nearly all actives have a fitted effect of over 15% in size. Summed up:
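Luminescent ERE-luciferase reporter, VM7Luc4E2 cells (endogenous ER-alpha); 10.0nM ICI-182,780 final; 15-point compound titration; 22hr at 37C; ONE-Glo, 30min RT.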

The target in assay [8] is Estrogen receptor beta (Homo sapiens) (UniProt Q92731). As to the kind of experiment: qHTS assay to identify small molecule antagonists of the estrogen receptor beta (ER-beta) signaling pathway (AID 1259378; active = well fitted inhibition curve with a large enough effect in the signal ratio in the repeat runs, not every such curve was filed as active; the % refers to the signal ratio; also: potency is read from the fitted curve at half-maximal effect). Summed up:
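Antagonist mode: compounds added to beta-lactamase reporter HEK293T ER-beta-UAS cells stimulated with E2 (1nM final), 16 hr at 37C. LiveBLAzer B/G FRET substrate, 2 hours room temperature, fluorescence read-out.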

A short description of assay [9]: qHTS assay to identify small molecule agonists or antagonists of the thyroid stimulating hormone receptor (TSHR) signaling pathway - wild type cell line counter screen (AID 1259384). Summed up:
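Counter screen in untransfected Hek293: compounds (15-point titration, triplicate) plus phosphodiesterase inhibitor Ro20-1724 added after 18 h plating; 30 min RT. Intracellular cAMP via competitive d2/cryptate immunoassay, 1 h incubation.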

These results are taken from PubChem BioAssay (Tox21).

Unmarked numbers belong to inactive results. Records with an inconclusive call do not appear. Calls of active or inactive are those of the source. Unless noted, calls follow the shape of the full dose curve.
% is scaled to controls: 0 for no effect and ±100 for the full control effect.

Sequence of Estrogen receptor (Homo sapiens) (P03372 whole entry, looked up): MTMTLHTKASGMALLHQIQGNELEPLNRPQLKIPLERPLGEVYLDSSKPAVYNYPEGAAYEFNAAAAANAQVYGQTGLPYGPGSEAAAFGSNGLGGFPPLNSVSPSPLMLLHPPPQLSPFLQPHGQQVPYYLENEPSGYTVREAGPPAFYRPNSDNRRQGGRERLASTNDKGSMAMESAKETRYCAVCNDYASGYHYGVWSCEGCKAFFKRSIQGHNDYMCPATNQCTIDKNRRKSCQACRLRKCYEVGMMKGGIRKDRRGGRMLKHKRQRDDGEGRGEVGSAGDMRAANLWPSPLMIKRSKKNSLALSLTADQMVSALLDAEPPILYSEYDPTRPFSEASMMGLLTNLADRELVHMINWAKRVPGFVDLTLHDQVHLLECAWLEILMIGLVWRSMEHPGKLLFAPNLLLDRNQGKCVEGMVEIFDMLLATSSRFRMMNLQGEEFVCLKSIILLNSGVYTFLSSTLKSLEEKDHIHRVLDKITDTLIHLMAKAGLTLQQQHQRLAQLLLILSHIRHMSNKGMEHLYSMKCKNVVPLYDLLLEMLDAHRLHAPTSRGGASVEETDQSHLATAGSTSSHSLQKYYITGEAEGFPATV

Regarding `CCOC(=O)[C@@H](C)Oc1ccc(Oc2nc3ccc(Cl)cc3o2)cc1`, the Potency result in [1], in [2], in [3], in assay [4], in assay [5] and in [6] was “inactive” in each case.
Regarding `[O]=[Bi]`, the activity change in [1] was -0.104% [at 8.39 µM, active compounds read high]. Moreover, the activation is 4.87% [at 8.39 µM] in assay [2] and 0.802% [at 8.39 µM] in [7]. The activity change, negative = cytotoxicity in assay [3] was 2.01% [at 8.39 µM]; in [6], -2.24% [at 8.39 µM].
In the case of `Brc1cc(-c2ccc(Br)c(Br)c2Br)cc(Br)c1Br`, the Potency entry in [1], in assay [2], in assay [8], in assay [3], in assay [4] and in assay [6] was “inactive” throughout. Moreover, in assay [7], the Potency entry was “inactive”. Besides, the compound was called inactive in assay [9].
Regarding `CSc1ccc(Oc2ccc(S(N)(=O)=O)cc2CN(C)C)cc1C`, the Potency result in [1], in assay [2], in [3], in [5] and in [7] was “inactive” in each case. The figures for the Potency in [4] and in assay [6] were 38.6 µM (active) and 27.3 µM (active), respectively.
Take `CC(C)(C)C(=O)O`: the Potency result in assay [1], in assay [2], in assay [8], in assay [3], in [4] and in assay [6] was “inactive” each time. The result in [9] was inactive.
As to `CC1CC(=O)NN=C1c1ccc(NCC(C)(C)NCC(O)COc2cc(Cl)ccc2C#N)cc1` (stereo not drawn), the Potency result in assay [1], in assay [2], in assay [3], in [6] and in assay [7] was “inactive” throughout.
Consider `O=S1OCCO1`, for which the Potency entry in assay [1], in [2], in assay [3], in assay [4], in assay [6] and in assay [7] was “inactive” in each case. Besides, in assay [9], the compound was classed as inactive.
`C=CC(=O)NCOCC(C)C`: the Potency entry in [1], in [8], in [3], in assay [4] and in assay [6] was “inactive” each time. The outcome in [9] was inactive.
Regarding `CC(=O)OCC(=O)[C@H]1CC[C@H]2[C@@H]3CCC4=CC(=O)CC[C@]4(C)[C@H]3CC[C@]12C`, the Potency entry in [1], in assay [2], in assay [3], in assay [6] and in assay [7] was “inactive” each time. Moreover, in [5], the Potency was 3.76 µM (active). The call in assay [9] was inactive.
As for `CCCC1C(CC)=CC(CC)=CN1c1ccccc1` (stereo not drawn), the Potency result in assay [1], in assay [2], in assay [4] and in assay [6] was “inactive” in each case. The Potency in assay [3] was 48.6 µM (active).
For `C[C@]12CCC(=O)C=C1C=C[C@@H]1[C@@H]2CC[C@@]2(C)[C@H]1CC[C@@]21CCC(=O)O1`, the Potency entry in [1], in assay [2], in [3], in assay [4], in assay [6] and in assay [7] was “inactive” throughout. The outcome in [9] was inactive.
On to `COc1ccccc1N=Nc1c(S(=O)(=O)O)cc2cc(S(=O)(=O)O)cc(NC(C)=O)c2c1O`, for which the Potency result in [1], in assay [2], in assay [8], in assay [4] and in assay [6] was “inactive” each time. For the same compound, in [3], the Potency is 25.7 µM (active).
For `O=C(N[C@@H](c1ccccc1)[C@@H]1CCCCN1)c1cccc(C(F)(F)F)c1Cl`, the Potency result in assay [1], in assay [2] and in assay [7] was “inactive” in each case. The values for the Potency in [8], in assay [3] and in [6] were 43.3 µM (active), 17.2 µM (active) and 61.1 µM (active), respectively. Further, in assay [9], the compound was called inactive.
As for `Oc1ccc(Nc2ccccc2)cc1`, the Potency entry in assay [1], in [3], in [5] and in assay [7] was “inactive” throughout. For the same compound, in assay [9], the call was inactive.
On to `C/C=C/C=C/CCCCCCCO`, for which the Potency result in [1], in assay [3], in assay [6] and in [7] was “inactive” throughout. The compound was classed as inactive in assay [9].
Turning to `CC(N)CN` (stereo not drawn), the Potency entry in [1], in assay [3], in [4], in assay [6] and in assay [7] was “inactive” each time. Moreover, the compound was called inactive in [9].
Take `CC1=NN(c2ccc(C(=O)O)cc2)C(=O)C1`: the Potency result in assay [1], in assay [3], in assay [4], in assay [5] and in [6] was “inactive” throughout.
In the case of `NC(=O)Nc1ccc(Cl)c(Cl)c1`, the Potency result in assay [1], in [3] and in assay [6] was “inactive” throughout.
For the compound `CCCCCCCCSCCO`, the Potency result in [1], in assay [3], in [4], in assay [5] and in assay [6] was “inactive” throughout. Further, the result in [9] was inactive.
On to `NC(=O)Cn1c(=O)cc(CCN2CCN(c3nccc4sccc34)CC2)c2ccc(F)cc21`, for which the Potency entry in [1], in [6] and in assay [7] was “inactive” each time.
For the compound `O=C(c1ccc(O)cc1)c1ccc(Cl)cc1`, the Potency entry in assay [1], in assay [4] and in [6] was “inactive” each time.
For the compound `CCn1nc(C)c2c1C(=O)NCC(c1ccc(O)cc1)=N2`, the Potency entry in [1], in [8], in assay [3], in assay [4] and in [6] was “inactive” throughout. The result in assay [9] was inactive.
For the compound `CCCCC(=O)O[C@]1(C(=O)CO)[C@@H](C)C[C@H]2[C@@H]3CCC4=CC(=O)C=C[C@]4(C)[C@@]3(F)[C@@H](O)C[C@@]21C`, the Potency entry in assay [1], in assay [3] and in assay [7] was “inactive” each time. Further, the Potency in assay [4] was 15.4 µM (active). Moreover, the compound was classed as inactive in [9].
On to `Cc1oc(C)c(C(=O)Nc2ccccc2)c1C`, for which the Potency entry in assay [1], in assay [6] and in assay [7] was “inactive” throughout.
Consider `CC1(C)C2=CCCC(C)(C)[C@]23CC[C@H]1C3`, for which the Potency entry in assay [1], in assay [3] and in [5] was “inactive” in each case. In assay [9], the compound was classed as inactive.
As to `CC(=O)CC(c1ccc([N+](=O)[O-])cc1)c1c(O)c2ccccc2oc1=O` (stereo not drawn), the Potency result in assay [1], in assay [3], in [4], in [6] and in [7] was “inactive” each time.
Regarding `COCCOC(=O)C1=C(C)NC(C)=C(C(=O)OC/C=C/c2ccccc2)C1c1cccc([N+](=O)[O-])c1` (stereo not drawn), the Potency entry in assay [1], in assay [3], in [4], in assay [6] and in [7] was “inactive” throughout. For the same compound, in assay [9], the outcome was inactive.
Consider `O=C(CCCN1CCC(O)(c2ccc(Br)cc2)CC1)c1ccc(F)cc1`, for which the Potency result in assay [1], in [3] and in assay [7] was “inactive” throughout. For the same compound, in assay [4], the Potency was 23.7 µM (active). For the same compound, the result in [9] was inactive.
Consider `C[Si]1(C)O[Si](C)(C)O[Si](C)(C)O1`, for which the Potency result in assay [1], in assay [3], in [4], in assay [5] and in [6] was “inactive” each time. The result in [9] was inactive.
Consider `CN(C)CCOC1=Cc2ccccc2Sc2ccc(Cl)cc21`, for which the Potency result in assay [1], in assay [3] and in [7] was “inactive” in each case. The outcome in [9] was inactive.
In the case of `CCCCOC(=O)CCS`, the Potency result in assay [1], in [3], in assay [6] and in assay [7] was “inactive” in each case. The result in assay [9] was inactive.
